Test results: PubChem BioAssay (Tox21)
Calls of active or inactive are those of the source. Calls follow the shape of the dose curve; as a rule, active = well fitted curve in the direction sought with a large enough effect in the repeat runs; inconclusive = weak or mixed curves; inactive = flat fitted curve, though single readings scatter.
% is scaled to controls: 0 for no effect and ±100 for the full control effect.

Assay: qHTS assay to test for compound auto fluorescence at 590 nm (red) in HEK293 cells (AID 720679)
Conditions: red autofluorescence 540/590 nm; series mostly up to 91.3 µM; fluorescence, % of fluorescent control: at the top concentration
Excerpt: National Center for Advancing Translational Sciences [NCATS]
NIH Chemical Genomics Center [NCGC]
U.S. Environmental Protection Agency [EPA]
National Institutes of Environmental Health Sciences [NIEHS]
National Toxicology Program [NTP]
U.S. Food and Drug Administration [FDA]
Compound auto fluorescence often interferes with screening of the compound library against various biological targets and signaling pathways. Some of these compounds may have fluorophoric properties. Such properties may interfere with the assay outputs resulting in false positives and/or negatives. To decrease such complications and ensure the compound activities are relevant in terms of biological response, the Tox21 10K compound library was screened for auto fluorescence.
From the fluorophores used as reporter signals in our screening assays, the auto fluorescence equivalencies of compounds against three fluorophores have been evaluated: Triamterene, Fluorescein and Rose Bengal sodium for blue, green and red fluorescence, respectively. The fluorescence intensities were measured using Excitation/Emission wavelengths at 405/460nm, 485/535nm and 540/590nm for blue, green and red labels, respectively. This assay includes the red fluorescence data.
Tox21 Assay Protocol Summary:
2,000 HEK293 cells in 5 uL of culture medium containing 10% dialyzed FBS per well were dispensed into black wall/clear bottom 1536-well plates using a Multidrop Combi Dispenser (Thermo Scientific). The assay plates were incubated for 4-5 hr at 37C to allow cell attachment to the well bottom, followed by the transfer of 23 nL compound or DMSO vehicle by a pintool work station (Kalypsys, San Diego, CA). After the assay plates were incubated overnight at 37C and 5% CO2, fluorescence intensities in the assay plates were measured by an Envision (PerkinElmer, Shelton, CT) plate reader using three labels for measuring blue, green and red fluorescence at […] 460, 535 and 590nm respectively.
In the case of O=C(O)c1c(Cl)cccc1Cl, the “fluorescence, % of fluorescent control” value is reported as 0.239% (inactive).
For Cc1[nH]cnc1C[C@H]1CCc2c(C)c3ccccc3n2C1=O, the Potency was “inactive”.
For Clc1ccc2cc3ccccc3cc2c1, the “fluorescence, % of fluorescent control” value was -0.225% (inactive).
With O=C(Oc1cccc2cccnc12)c1ccccc1 the “fluorescence, % of fluorescent control” value was 0.24% [at 46 µM] (inactive).
For CCCC(=O)OC[C@@H](OC(=O)CCC)[C@@H](OC(=O)CCC)[C@H](Cn1c2nc(=O)[nH]c(=O)c-2nc2cc(C)c(C)cc21)OC(=O)CCC, the “fluorescence, % of fluorescent control” value was 0.0977% [at 46 µM] (inactive).
In the case of O=C(NOCC1CC1)c1ccc(F)c(F)c1Nc1ccc(I)cc1Cl, the “fluorescence, % of fluorescent control” value is reported as 0.0316% [at 46 µM] (inactive).
In the case of O=[N+]([O-])c1cc(Cl)c(Cl)c(Cl)c1Cl, the “fluorescence, % of fluorescent control” value is reported as -0.0484% (inactive).
With Cc1ccc(O)c2ncccc12 the “fluorescence, % of fluorescent control” value was 0.0759% [at 46 µM] (inactive).
For Cc1cccc(S(=O)(=O)O)c1C, the “fluorescence, % of fluorescent control” value was 0.1% (inactive).
With CCc1oc2ccccc2c1C(=O)c1cc(Br)c(O)c(Br)c1 the “fluorescence, % of fluorescent control” value was -0.0011% [at 46 µM] (inactive).
For CC[C@H]1O[C@]2(CC[C@@H]1C)C[C@@H]1C[C@@H](C/C=C(\C)C[C@@H](C)/C=C/C=C3\CO[C@@H]4[C@H](O)C(C)=C[C@@H](C(=O)O1)[C@]34O)O2, the “fluorescence, % of fluorescent control” value was -0.0322% (inactive).
For C[C@@H]1C[C@H]2[C@@H]3CCC4=CC(=O)C=C[C@]4(C)[C@@]3(Cl)[C@@H](O)C[C@]2(C)[C@@]1(OC(=O)c1ccco1)C(=O)CCl, the fluorescence, % of fluorescent control was 0.225% [at 18.6 µM] (inactive).
In the case of Oc1c(Cl)cc(Cl)c2cccnc12, the “fluorescence, % of fluorescent control” value is reported as -0.388% [at 46 µM] (inactive).
In the case of CCOC(=O)O[C@]1(C(=O)OCCl)CC[C@H]2[C@@H]3CCC4=CC(=O)C=C[C@]4(C)[C@H]3[C@@H](O)C[C@@]21C, the “fluorescence, % of fluorescent control” value is reported as -0.0183% [at 46 µM] (inactive).
With O=C1Cc2cc(CCN3CCN(c4nsc5ccccc45)CC3)c(Cl)cc2N1 the Potency was “inactive”.
For O=c1[nH]sc2ccccc12, the “fluorescence, % of fluorescent control” value was -0.597% (inactive).
With [Cl][Au]([Cl])[Cl] the “fluorescence, % of fluorescent control” value was -0.0764% (inactive).
In the case of O=C(Nc1cccc(C(F)(F)F)c1)c1cc(Br)cc(Br)c1O, the Potency is reported as “inactive”.
For COc1cccc(N)c1, the “fluorescence, % of fluorescent control” value was -0.182% (inactive).
With CC(=O)S[C@@H]1CC2=CC(=O)CC[C@]2(C)[C@H]2CC[C@@]3(C)[C@@H](CC[C@@]34CCC(=O)O4)[C@H]12 the Potency was “inactive”.
For O=c1c(-c2ccccc2)c1-c1ccccc1, the “fluorescence, % of fluorescent control” value was -0.187% [at 46 µM] (inactive).
For CCCCN(CCCC)c1ccc(C(=O)c2ccccc2C(=O)O)c(O)c1, the “fluorescence, % of fluorescent control” value was 0.0266% (inactive).
With CCC1=C[C@@H]2CN(C1)Cc1c([nH]c3ccccc13)[C@@](C(=O)OC)(c1cc3c(cc1OC)N(C)[C@H]1[C@@](O)(C(=O)OC)[C@H](OC(C)=O)[C@]4(CC)C=CCN5CC[C@]31[C@@H]54)C2 the “fluorescence, % of fluorescent control” value was -0.249% [at 46 µM] (inactive).
With CCC1OCC(COc2ccc(Oc3ccccc3)cc2)O1 (stereo not given) the “fluorescence, % of fluorescent control” value was 0.303% (inactive).
For CSc1ccc(C(=O)c2[nH]c(=O)[nH]c2C)cc1, the “fluorescence, % of fluorescent control” value was -0.0447% [at 46 µM] (inactive).
In the case of Cc1onc(-c2ccccc2Cl)c1C(=O)N[C@@H]1C(=O)N2[C@@H]1SC(C)(C)[C@@H]2C(=O)O, the fluorescence, % of fluorescent control is reported as 0.844% [at 18.6 µM] (inactive).
For Nc1ccccc1O, the “fluorescence, % of fluorescent control” value was 0.311% (inactive).
With Cc1c(C)c2c(c(C)c1O)CCC(C)(COc1ccc(CC3SC(=O)NC3=O)cc1)O2 (stereo not given) the Potency was “inactive”.
With O=C1CCCCCN1SSN1CCCCCC1=O the “fluorescence, % of fluorescent control” value was 0.0747% (inactive).
In the case of CCC(N)(CO)CO, the “fluorescence, % of fluorescent control” value is reported as -0.505% (inactive).
For CCCCCCCCCCC=O, the “fluorescence, % of fluorescent control” value was -0.133% [at 95.7 µM] (inactive).
In the case of Cc1ccc2oc(CN(Cc3ccccc3)C(=O)Nc3c(F)cc(F)cc3F)c(-c3ccc(Cl)cc3)c2c1, the “fluorescence, % of fluorescent control” value is reported as -0.316% (inactive).
With OCCN(CCO)c1nc(N2CCCCC2)c2nc(N(CCO)CCO)nc(N3CCCCC3)c2n1 the “fluorescence, % of fluorescent control” value was 0.287% [at 46 µM] (inactive).
For Oc1ccc(N=Nc2ccccc2)cc1, the “fluorescence, % of fluorescent control” value was -0.611% [at 95.7 µM] (inactive).
With Cc1cc(O)c(C(C)(C)C)cc1Sc1cc(C(C)(C)C)c(O)cc1C the “fluorescence, % of fluorescent control” value was 0.307% (inactive).
With CNC(=O)c1ccccc1 the “fluorescence, % of fluorescent control” value was -0.0395% (inactive).
With CC1(C)CCC(C)(C)c2cc(C(=O)Nc3ccc(C(=O)O)cc3)ccc21 the “fluorescence, % of fluorescent control” value was 0.487% (inactive).
With CCN(C(=O)c1cc(C)cc(OC[C@H](C)Nc2ccncc2)c1)C(C)C the “fluorescence, % of fluorescent control” value was -0.0322% (inactive).
For Oc1cccc2cc3cccc(O)c3c(O)c12, the “fluorescence, % of fluorescent control” value was -0.337% (inactive).
In the case of Fc1ccc([C@@H]2CCNC[C@H]2COc2ccc3c(c2)OCO3)cc1, the “fluorescence, % of fluorescent control” value is reported as 0.0184% [at 46 µM] (inactive).
